# Assay results from ChEMBL document CHEMBL4513216, “Probing the Open Global Health Chemical Diversity Library for Multistage-Active Starting Points for Next-Generation Antimalarials” (ACS Infect Dis, 2020).
# Screen size: about 69,000 compounds; about 8,600 (12%) showed an effect of 50% or more. This is one part of a sample in which strong results are shown more often than they occur.
# Test system: Plasmodium berghei
# Assay: Screen against P. berghei liver stage (PbLuc), transformed with Luciferase, at 10uM
# Type: functional, HepG2
# Conditions: tested at 10 uM
row,SMILES,INHIBITION
1,CNc1nc(C)c(C(=O)NCC(C)(C)N2CCCCC2)s1,-34.6%
2,CC(C)NC(=O)CCNC(=O)Nc1ccc(-n2cncn2)c(F)c1,-18%
3,CCCNC(=O)c1ccc(S(=O)(=O)NC2(COC)CCCC2)cc1,56.3%
4,CN(C)C(=O)CN1C[C@H]2CCN(C(=O)c3ccccc3)CC[C@H]2S1(=O)=O,44.2%
5,CN(C)c1no[n+]([O-])c1-c1ccccc1,-3.19%
6,CN(C)CCn1ccnc1C1CCCN(c2cc(N)ncn2)C1 (configuration not stated),28%
7,O=C(NCc1nc(NC2CCCC2)c2cc(Cl)ccc2n1)c1ccoc1,89%
8,O=C(NCc1nncn1C1CC1)c1cccnc1Oc1ccccc1,25.6%
9,Cc1cc(NC2CCc3nc(C(C)C)nn3C2)n2ncnc2n1 (configuration not stated),49.1%
10,CCS(=O)(=O)NCC1Cn2nnc(-c3cccc(C)c3)c2CO1 (configuration not stated),50.3%
11,CCCS(=O)(=O)N1Cc2ccnn2CC(c2nc(C)no2)C1 (configuration not stated),28.2%
12,O=C1CC2(CCN(CC3CC3)C2)CN1c1ccc2c(c1)OCO2 (configuration not stated),25%
13,Cc1cccnc1CNCC1(O)CCCN(CC2CCC2)C1=O (configuration not stated),9.96%
14,Cc1noc(C)c1CN1CCc2ncnc(-c3ccccc3)c2CC1,53%
15,CC(C)C(C)(C#N)NC(=O)CN1CCC(c2ccnn2CCO)CC1 (configuration not stated),-1.14%
16,CC(O)CNC(=O)CCc1nc2ncccc2[nH]1 (configuration not stated),26.6%
17,CC(=O)N1CCCC1c1nnn2cc(NCc3cccnc3)ccc12 (configuration not stated),-15.3%
18,COCCCN(Cc1cc(O)nc2ccccc12)C(=O)NC(C)C,33%
19,C[C@@H]1CN(c2nc3c(cc2C(N)=O)CCC3)CC[C@@]1(O)C1CCC1,-2.93%
20,O=C(CC1CC1)N1C[C@H]2CCN[C@H]2C1,24.6%
21,OC1(CNc2ccccc2)CCNCC1,20.9%
22,c1csc(CN2CC[C@H]3O[C@@H](COCC4CC4)CC[C@H]32)c1,73%
23,Cc1cnn(CC2CN(CC(=O)Nc3c(C)nn(C)c3C)CCO2)c1 (configuration not stated),26.4%
24,CNC(=O)c1cn[nH]c1C1CCCN1C(=O)c1ccccn1 (configuration not stated),-20.6%
25,Cn1cc(-c2cc(C(F)F)n3nc(CCC(=O)O)nc3n2)cn1,-24.1%
26,Cc1n[nH]c(C2CN(C(=O)c3cc(C4CC4)on3)CCO2)n1 (configuration not stated),49.2%

row,SMILES,INHIBITION
1,Cc1ncc(CN2CCCC(c3cc(C(F)(F)F)[nH]n3)C2)s1 (configuration not stated),-17.6%
2,CCO[C@@H]1CCN(C(=O)c2cscn2)[C@@H]1Cc1cnn(C)c1,37.5%
3,CCc1nc(CN(C(C)=O)C2CCN(CCc3ccccn3)C2)no1 (configuration not stated),29.7%
4,O=C(Nc1cnn(COc2ccc(F)cc2Cl)c1)C1CC1,71.3%
5,CN1CCN(Cc2ccncc2)C(=O)C12CCN(c1nccs1)CC2,58.5%
6,Cc1cccc(-n2ncc(C(=O)NCC3CCS(=O)(=O)C3)c2C)c1 (configuration not stated),-33.9%
7,NC(=O)CN1CCOCC(Cc2ccccc2Cl)C1 (configuration not stated),11.1%
8,CC(CN1CCC(CCO)CC1)n1cnc2ccccc21 (configuration not stated),-0.217%
9,CC(C)c1cc(N2CC[C@H](F)C2)n2nccc2n1,65.7%
10,C[C@H]1CN(c2ccccn2)C[C@@]12CCN(c1cccnc1)C2=O,8.66%
11,COc1ccc(CNC(C)Cn2cccn2)cc1F (configuration not stated),59.4%
12,CC(c1nc(-c2ccccc2)no1)N1CC(n2cccn2)C1 (configuration not stated),-66.5%
13,Cc1cnn(CC2CCCCN2C(=O)c2ccc3c(c2)COC3)c1 (configuration not stated),-18%
14,Cn1cc(C2CC(=O)NC23CCN(C(=O)Cc2ccccn2)CC3)cn1 (configuration not stated),-7.29%
15,COc1ccnc(N2CCCN(Cc3ncc(C(C)C)o3)CC2)n1,9.76%
16,Cc1cn2nc(N(C)C3CCCN(c4cccnn4)C3)sc2n1 (configuration not stated),11.5%
17,Cn1ccc(C(=O)N2CCCC(Cc3cccc4ncccc34)C2)n1 (configuration not stated),75.1%
18,O=C(O)c1cccc(CN2CCCC(Cc3ccn[nH]3)C2)c1 (configuration not stated),-0.05%
19,CC(=O)NC1CCCN(Cc2csc(-c3ncccn3)n2)C1 (configuration not stated),35.4%
20,CN1CCCN(CC(=O)N2CCc3[nH]c(-c4ccccc4)nc3C2)CC1,17.6%
21,Cc1cc(C(=O)N2CCCCC2c2nc3cc(F)ccc3[nH]2)nn1C (configuration not stated),10.7%
22,COc1ccc(-c2ccnc(C3CCNCC3)c2)cc1,29.2%
23,COC(=O)c1ccc2c(-c3ccnc(NCCO)n3)c[nH]c2c1,10%
24,CC(C)c1nnc(CN2CCCc3ccc(S(N)(=O)=O)cc32)o1,-7.93%
25,Cc1cnn(CC2CCCCN2C(=O)c2cccnc2N(C)C)c1 (configuration not stated),15.5%
26,O=C(NC[C@H]1OC[C@@H](NCc2ccccc2)[C@@H]1O)Nc1ccccc1,17.7%

row,SMILES,INHIBITION
1,Cc1cc(C(=O)N(C)Cc2cccs2)nc(N2CCCCC2)n1,52.4%
2,CC(=O)N1CCC2(CC1)c1ncc(-c3cccnc3)n1CCN2C,58.4%
3,CCc1cnc(N)nc1N(C)CCc1cnn(C)c1,2.84%
4,CN(C)CCN1CCC2(CC1)CN(Cc1cccnc1)C(=O)CO2,41.2%
5,c1ccc2c(c1)CC(n1ccnc1-c1cc3n(n1)CCCNC3)CO2 (configuration not stated),18.5%
6,Cc1nc(COC[C@H]2CCC[C@@]23CN(C(C)C)CCO3)cs1,12.4%
7,CC1(C)CC(=O)c2cnc3nc(N4CCOCC4)nc(O)c3c2C1,-42.5%
8,Cn1cc(CN2CC[C@@H]3[C@@H]2CCN3C(=O)c2cccc(F)c2)cn1,10.1%
9,O=S(=O)(NC1CCCOC1)c1ccc(C(F)(F)F)nc1 (configuration not stated),30%
10,Cn1ncc(C(=O)N2CCN(C(=O)c3ccco3)CC2)c1Cl,36.5%
11,N#CC1COCCN1C(=O)c1ccc2cc[nH]c2c1 (configuration not stated),53.3%
12,O=C1[C@@H]2CCN(Cc3ccoc3)C[C@@H]2OCCN1Cc1cccc(F)c1,70.7%
13,O=C(CCc1ccc(Cl)s1)N1CCCC(N2CCNC2=O)C1 (configuration not stated),30%
14,NC(=O)C1CNCCN1C(=O)COc1ccccc1 (configuration not stated),36%
15,Cc1nn(C)c(N(C)C)c1CNC(C)COc1ccccc1F (configuration not stated),23.4%
16,O=C(Cc1ccsc1)N1CCCCC1c1ccn2ccnc2n1 (configuration not stated),47.1%
17,CCc1ccc(C(=O)N2CCCC(n3cncn3)C2)o1 (configuration not stated),45.1%
18,CCCN1CCCN(C(=O)c2ccc(Oc3cccnc3)cc2)CC1,61%
19,Cc1cnc(C(=O)N2C[C@@H]3[C@@H](C2)OCC(=O)N3CC2CCCC2)cn1,-18.5%
20,Cc1c(C(=O)N2CCC3(CCC(=O)N(CCN(C)C)C3)CC2)ccn1C,34%
21,CC(=O)c1ccc(S(=O)(=O)N2CCOC(Cn3ccnc3)C2)cc1 (configuration not stated),30.4%
22,COc1cc(C(=O)Nc2nc(C)no2)ccc1C,63.6%
23,Cn1ncc2c(NCC3CCS(=O)(=O)C3)nc(C3CCCC3)nc21 (configuration not stated),15.1%
24,CCOCC1CN(Cc2ccc3c(c2)OCO3)Cc2nccn2C1 (configuration not stated),29%
25,CC(C)N1CC2(CCCN(c3ccnc4ccccc34)C2)CCC1=O (configuration not stated),65.1%
26,Cc1cccc(Cn2c(=O)[nH]c3csnc3c2=O)c1,12.8%

row,SMILES,INHIBITION
1,Cc1cc(CN2CC[C@H]3C(=O)N(c4cccnc4)CCO[C@H]3C2)no1,53.2%
2,COCCCN1CCCN(C(C)c2nc(C3CC3)no2)CC1 (configuration not stated),54.9%
3,COc1ccnc(N2CCC3(CCCN(C(C)C)C3=O)C2)n1 (configuration not stated),48.8%
4,COc1cc(C(=O)N(CCC#N)Cc2ccccn2)cc(OC)c1C,7.9%
5,CCN(C)c1ncnc2c1CCN(C(=O)c1cccn1C)CC2,52%
6,CCN(C(C)=O)c1nc(CN2CCCC2Cn2cncn2)cs1 (configuration not stated),-6.44%
7,CNC(=O)CN1CC[C@H]2CN(C(=O)c3ccccc3C)C[C@H]2C1,-28%
8,O=C(CCNc1ncccn1)N1CCC(Nc2cccnn2)CC1,0.411%
9,CCn1c(CC2CCN(C(=O)c3cc(C(C)C)n[nH]3)CC2)n[nH]c1=O,41.5%
10,CN(Cc1ccsc1)C(=O)CN1CCc2c(ncn2C)C1,-1.15%
11,CN(CC(=O)N1CCC(COc2ccccc2)CC1)c1cnccn1,-16.295%
12,Cc1ccc(NC2CCN(C(=O)COc3cccnc3)CC2)nn1,44.6%
13,O=C1CC(NS(=O)(=O)c2ccc(F)c(Cl)c2)CN1 (configuration not stated),-6.67%
14,CN(Cc1n[nH]c2c1CCC2)c1nc(C2CCCC2)nc2c1CNC2,26.8%
15,O=C(Nc1ccc(F)cc1)N1C[C@@H]2C[C@H](C(=O)N3CCCC3)[C@H](C1)O2,7.67%
16,CCc1ncc2c(n1)CN(Cc1cccc(OCC(N)=O)c1)CC2,0.914%
17,Cc1cnc(CNC(=O)[C@@]23CCO[C@@H]2CCN(c2ncccn2)C3)cn1,9.51%
18,O=C(O)c1c(NC2CCC2)ncc2c1CCN(C1CCOC1)C2 (configuration not stated),11.3%
19,COCc1cnc2n1CCN(C(=O)C1=CCCC1)C2C (configuration not stated),-56.3%
20,Cc1ccc2c(c1)C1(CCNCC1)CC2NC1CC1 (configuration not stated),67.5%
21,CCOCCN1CCC(c2cnccn2)CC1,32.7%
22,CN1CCN(CCC(F)(F)C(F)F)CC12CCNC(=O)CC2 (configuration not stated),49.9%
23,CNC(=O)c1cc2c(nc1N(C)C)CCN(S(=O)(=O)N(C)C)CC2,44.8%
24,NCC1[C@H]2CN(CCc3ccccc3)C[C@@H]12 (some centres not stated),33.2%
